For 10 compounds, Percent Effect results are on record in ChEMBL document CHEMBL3988442, “University of Dundee, Small-Polar-MMV Screening Library” (2021).

SMILES strings stand for the structures. For some assays here: Entries with a potency or affinity are not part of this list.

Design in all cases: scale not given: direction of the effect not stated beside the values
Experiment [1] deals with Protein translocase subunit SecA (Escherichia coli (strain K12)) (UniProt P10408). Description: Assay to Identify E. coli SecA ATPase Inhibitors. Particulars: 30 µM. It is filed as functional.
Sequence of Protein translocase subunit SecA (Escherichia coli (strain K12)) (P10408 whole entry): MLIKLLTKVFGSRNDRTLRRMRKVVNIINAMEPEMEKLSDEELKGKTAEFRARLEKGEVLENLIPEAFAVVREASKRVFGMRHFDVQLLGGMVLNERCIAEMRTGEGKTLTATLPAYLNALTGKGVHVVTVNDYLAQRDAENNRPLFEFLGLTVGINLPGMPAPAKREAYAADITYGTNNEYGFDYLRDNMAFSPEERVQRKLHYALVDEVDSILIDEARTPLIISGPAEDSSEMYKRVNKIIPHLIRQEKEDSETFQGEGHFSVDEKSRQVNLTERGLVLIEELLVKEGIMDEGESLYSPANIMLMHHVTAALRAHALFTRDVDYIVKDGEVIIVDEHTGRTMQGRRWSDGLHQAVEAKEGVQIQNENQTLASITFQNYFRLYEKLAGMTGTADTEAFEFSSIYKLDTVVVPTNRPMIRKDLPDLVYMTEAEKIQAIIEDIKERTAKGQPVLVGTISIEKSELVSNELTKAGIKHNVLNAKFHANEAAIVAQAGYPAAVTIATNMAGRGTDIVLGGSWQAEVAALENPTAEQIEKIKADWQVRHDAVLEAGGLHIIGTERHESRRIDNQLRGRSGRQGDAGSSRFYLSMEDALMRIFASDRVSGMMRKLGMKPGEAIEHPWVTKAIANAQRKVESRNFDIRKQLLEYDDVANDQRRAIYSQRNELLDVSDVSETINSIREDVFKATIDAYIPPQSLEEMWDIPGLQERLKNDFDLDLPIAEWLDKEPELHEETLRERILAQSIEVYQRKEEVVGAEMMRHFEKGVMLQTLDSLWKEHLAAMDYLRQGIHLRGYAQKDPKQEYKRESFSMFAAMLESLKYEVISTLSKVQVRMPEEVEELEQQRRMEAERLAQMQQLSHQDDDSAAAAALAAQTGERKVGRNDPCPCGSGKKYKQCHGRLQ
Experiment [2] has as its target T1, Ubiquitin-activating enzyme e1, putative (Leishmania donovani (strain BPK282A1)) (UniProt E9BSI1).
T1 sequence (whole entry): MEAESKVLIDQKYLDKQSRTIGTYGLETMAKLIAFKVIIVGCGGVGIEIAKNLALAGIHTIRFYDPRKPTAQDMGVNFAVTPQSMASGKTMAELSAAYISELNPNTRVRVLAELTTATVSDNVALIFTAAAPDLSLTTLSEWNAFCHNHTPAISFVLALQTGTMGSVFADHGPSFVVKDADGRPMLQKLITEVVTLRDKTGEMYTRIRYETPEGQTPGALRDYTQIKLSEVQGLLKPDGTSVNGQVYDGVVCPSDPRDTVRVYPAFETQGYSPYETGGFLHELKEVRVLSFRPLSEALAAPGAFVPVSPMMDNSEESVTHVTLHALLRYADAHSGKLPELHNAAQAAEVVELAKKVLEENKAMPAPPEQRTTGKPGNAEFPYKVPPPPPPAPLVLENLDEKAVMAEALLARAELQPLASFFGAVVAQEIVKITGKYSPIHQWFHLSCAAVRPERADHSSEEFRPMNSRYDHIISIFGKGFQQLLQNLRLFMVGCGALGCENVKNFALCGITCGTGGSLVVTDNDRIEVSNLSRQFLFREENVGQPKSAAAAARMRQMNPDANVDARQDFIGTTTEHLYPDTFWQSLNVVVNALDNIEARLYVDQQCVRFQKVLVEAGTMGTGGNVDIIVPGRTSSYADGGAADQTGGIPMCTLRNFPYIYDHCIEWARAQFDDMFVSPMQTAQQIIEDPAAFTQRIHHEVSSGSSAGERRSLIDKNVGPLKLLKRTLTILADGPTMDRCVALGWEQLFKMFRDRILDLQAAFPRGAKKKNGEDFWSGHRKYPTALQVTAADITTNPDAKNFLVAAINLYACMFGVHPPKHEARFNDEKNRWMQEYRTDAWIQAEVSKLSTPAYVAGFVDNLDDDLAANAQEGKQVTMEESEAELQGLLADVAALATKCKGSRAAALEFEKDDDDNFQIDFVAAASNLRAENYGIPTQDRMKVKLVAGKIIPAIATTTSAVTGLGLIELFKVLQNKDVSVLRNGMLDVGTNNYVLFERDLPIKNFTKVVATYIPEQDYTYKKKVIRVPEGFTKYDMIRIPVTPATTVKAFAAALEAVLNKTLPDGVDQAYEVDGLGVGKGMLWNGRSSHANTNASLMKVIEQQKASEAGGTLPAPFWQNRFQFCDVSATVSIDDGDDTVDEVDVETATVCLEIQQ
Nature of the experiment: Leishmania donovani Ubiquitin Activating Enzyme (LdE1). In kind it is functional. Particulars: 30 µM.

For experiment [3], the target named is AMP-activated protein kinase, AMPK (Homo sapiens) (UniProt P54646+O43741+P54619+Q9UGJ0+Q9Y478+Q13131+Q9UGI9). Nature of the experiment: AMP-dependent Kinase enzyme assay. An in vitro enzyme assay that detects ADP turnover that is directly proportional to AMPK activity. This uses naive AMPK that is activated during the assay with MK-8722. It is filed as functional. Particulars: 30 µM.

Experiment [4] has as its target Sialic acid-binding Ig-like lectin 9 (Homo sapiens) (UniProt Q9Y336). Nature of the experiment: Hs-Siglec9 ALPHAscreen SOP 20170721. Particulars: 10 µM. In general terms: Alpha assays give light when donor and acceptor beads are brought close together.
Experiment [5] has as its system Trypanosoma cruzi. Description: Trypanosoma cruzi phosphomannomutase and mannose-1-phosphate guanylyltransferase assay. Particulars: 10 µM. In kind it is functional.
The target of experiment [6] is T2, Arginase-2, mitochondrial (Homo sapiens) (UniProt P78540).
T2 sequence (whole entry): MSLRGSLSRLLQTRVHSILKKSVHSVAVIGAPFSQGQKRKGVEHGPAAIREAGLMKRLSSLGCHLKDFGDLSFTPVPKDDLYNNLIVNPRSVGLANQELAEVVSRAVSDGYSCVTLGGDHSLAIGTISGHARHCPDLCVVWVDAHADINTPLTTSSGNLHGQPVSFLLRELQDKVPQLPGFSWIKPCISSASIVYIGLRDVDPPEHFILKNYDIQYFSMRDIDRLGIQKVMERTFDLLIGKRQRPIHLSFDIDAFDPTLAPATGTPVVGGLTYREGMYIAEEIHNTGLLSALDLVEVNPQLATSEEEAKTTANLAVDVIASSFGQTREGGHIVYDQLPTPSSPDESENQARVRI
Description: in vitro enzyme assay to detect the production of urea directly proportional to the activity of Arginase II. Further: in the data most compounds retested in dose-response had high values. It is filed as functional. Particulars: 33.3 µM.

Experiment [7] deals with T3, Proteasome subunit beta (Trypanosoma cruzi) (UniProt O96673).
T3 sequence (whole entry): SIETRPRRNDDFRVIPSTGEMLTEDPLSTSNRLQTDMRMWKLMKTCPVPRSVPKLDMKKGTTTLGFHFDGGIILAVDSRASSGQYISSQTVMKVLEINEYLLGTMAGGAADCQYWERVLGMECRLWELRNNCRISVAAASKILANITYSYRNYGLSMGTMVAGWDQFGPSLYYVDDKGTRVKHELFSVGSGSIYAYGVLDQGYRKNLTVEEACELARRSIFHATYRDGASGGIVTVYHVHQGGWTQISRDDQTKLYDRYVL
Description: Trypanosoma cruzi proteasome chymotrypsin-like activity (TcProtChymo) assay. Further: in the data most compounds retested in dose-response had high values. Particulars: 9.37 µM. In kind it is functional.

For experiment [8], the species on record is Homo sapiens. Description: To identify inhibition of the IFN signalling (Jak-Stat) pathway via expression of an eGFP reporter gene under the control of an IFN-stimulated response element (ISRE) containing MxA promoter. In kind it is functional. Particulars: 30 µM.
For experiment [9], the target named is T4, Tyrosyl-tRNA synthetase, putative (Trypanosoma cruzi (strain CL Brener)) (UniProt Q4DSP6).
T4 sequence (whole entry): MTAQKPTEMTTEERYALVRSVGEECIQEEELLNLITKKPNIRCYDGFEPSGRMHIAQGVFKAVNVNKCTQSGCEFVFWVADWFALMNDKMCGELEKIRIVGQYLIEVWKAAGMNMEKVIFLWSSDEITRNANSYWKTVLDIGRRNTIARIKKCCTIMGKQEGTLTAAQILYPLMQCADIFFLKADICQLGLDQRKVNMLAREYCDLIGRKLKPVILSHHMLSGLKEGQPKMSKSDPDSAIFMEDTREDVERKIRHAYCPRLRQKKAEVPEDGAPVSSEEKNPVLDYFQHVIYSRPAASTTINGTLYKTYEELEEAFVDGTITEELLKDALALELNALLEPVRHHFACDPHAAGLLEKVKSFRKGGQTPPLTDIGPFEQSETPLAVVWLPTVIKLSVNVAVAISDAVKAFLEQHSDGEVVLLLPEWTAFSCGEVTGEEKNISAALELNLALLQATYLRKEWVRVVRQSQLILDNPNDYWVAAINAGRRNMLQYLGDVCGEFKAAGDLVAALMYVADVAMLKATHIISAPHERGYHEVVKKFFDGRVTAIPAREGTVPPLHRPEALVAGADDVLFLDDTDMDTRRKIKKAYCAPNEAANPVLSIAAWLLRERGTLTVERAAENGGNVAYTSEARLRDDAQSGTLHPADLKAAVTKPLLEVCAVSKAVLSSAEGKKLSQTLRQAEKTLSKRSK
Nature of the experiment: Trypanosoma cruzi tyrosyl tRNA synthetase (TcYRS) _High Tyrosine SOP. Further: in the data most compounds retested in dose-response had high values. Particulars: 30 µM. It is filed as functional.

Experiment [10] addresses T4, Tyrosyl-tRNA synthetase, putative (Trypanosoma cruzi (strain CL Brener)). Description: Trypanosoma cruzi tyrosyl tRNA synthetase (TcYRS) SOP. It is filed as functional. Particulars: 30 µM.
The target in experiment [11] is Chromo domain-containing protein 1 (Saccharomyces cerevisiae (strain ATCC 204508 / S288c) (Baker's yeast)) (UniProt P32657). Nature of the experiment: ScCHD-1 Enzyme Inhibition Assay. Further: in the data most compounds retested in dose-response had high values. It is filed as functional. Particulars: 30 µM.
Sequence of Chromo domain-containing protein 1 (Saccharomyces cerevisiae (strain ATCC 204508 / S288c) (Baker's yeast)) (P32657 whole entry, the tested form may be a part): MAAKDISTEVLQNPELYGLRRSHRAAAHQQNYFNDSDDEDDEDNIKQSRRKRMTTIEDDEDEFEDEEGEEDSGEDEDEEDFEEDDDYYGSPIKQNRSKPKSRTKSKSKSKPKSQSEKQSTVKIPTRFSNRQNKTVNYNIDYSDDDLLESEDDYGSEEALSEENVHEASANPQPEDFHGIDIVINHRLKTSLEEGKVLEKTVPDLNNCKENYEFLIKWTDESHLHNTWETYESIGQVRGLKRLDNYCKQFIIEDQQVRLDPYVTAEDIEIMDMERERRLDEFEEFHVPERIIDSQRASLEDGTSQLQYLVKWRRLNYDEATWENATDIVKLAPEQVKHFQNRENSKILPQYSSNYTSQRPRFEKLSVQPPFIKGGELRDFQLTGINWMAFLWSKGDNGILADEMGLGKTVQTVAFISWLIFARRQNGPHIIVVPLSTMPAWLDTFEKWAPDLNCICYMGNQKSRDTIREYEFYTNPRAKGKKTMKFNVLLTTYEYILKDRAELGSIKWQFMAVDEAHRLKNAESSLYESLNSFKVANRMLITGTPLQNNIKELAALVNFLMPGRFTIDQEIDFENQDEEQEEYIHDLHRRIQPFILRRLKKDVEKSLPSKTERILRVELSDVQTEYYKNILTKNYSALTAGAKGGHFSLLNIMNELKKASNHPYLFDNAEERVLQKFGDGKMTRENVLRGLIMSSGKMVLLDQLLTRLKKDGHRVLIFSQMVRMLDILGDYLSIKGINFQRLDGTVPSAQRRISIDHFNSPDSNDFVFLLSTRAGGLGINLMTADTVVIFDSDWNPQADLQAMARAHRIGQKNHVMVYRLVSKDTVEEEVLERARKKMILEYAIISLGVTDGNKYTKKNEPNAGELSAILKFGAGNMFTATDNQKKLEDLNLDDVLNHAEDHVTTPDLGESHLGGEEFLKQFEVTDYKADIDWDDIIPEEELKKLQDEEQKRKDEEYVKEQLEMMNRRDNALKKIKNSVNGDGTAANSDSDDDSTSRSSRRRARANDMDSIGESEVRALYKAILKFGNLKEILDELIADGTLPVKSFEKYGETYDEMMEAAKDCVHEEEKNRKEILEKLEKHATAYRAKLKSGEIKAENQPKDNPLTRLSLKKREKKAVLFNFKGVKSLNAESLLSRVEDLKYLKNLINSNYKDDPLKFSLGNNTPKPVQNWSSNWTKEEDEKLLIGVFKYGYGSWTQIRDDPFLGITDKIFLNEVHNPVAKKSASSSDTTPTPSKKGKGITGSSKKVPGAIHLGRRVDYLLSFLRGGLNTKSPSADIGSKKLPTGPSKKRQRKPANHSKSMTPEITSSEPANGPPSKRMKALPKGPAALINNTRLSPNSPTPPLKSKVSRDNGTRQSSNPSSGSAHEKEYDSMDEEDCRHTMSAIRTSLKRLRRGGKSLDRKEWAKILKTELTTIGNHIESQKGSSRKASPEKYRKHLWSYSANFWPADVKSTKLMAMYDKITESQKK

Sequence of Sialic acid-binding Ig-like lectin 9 (Homo sapiens) (Q9Y336 whole entry): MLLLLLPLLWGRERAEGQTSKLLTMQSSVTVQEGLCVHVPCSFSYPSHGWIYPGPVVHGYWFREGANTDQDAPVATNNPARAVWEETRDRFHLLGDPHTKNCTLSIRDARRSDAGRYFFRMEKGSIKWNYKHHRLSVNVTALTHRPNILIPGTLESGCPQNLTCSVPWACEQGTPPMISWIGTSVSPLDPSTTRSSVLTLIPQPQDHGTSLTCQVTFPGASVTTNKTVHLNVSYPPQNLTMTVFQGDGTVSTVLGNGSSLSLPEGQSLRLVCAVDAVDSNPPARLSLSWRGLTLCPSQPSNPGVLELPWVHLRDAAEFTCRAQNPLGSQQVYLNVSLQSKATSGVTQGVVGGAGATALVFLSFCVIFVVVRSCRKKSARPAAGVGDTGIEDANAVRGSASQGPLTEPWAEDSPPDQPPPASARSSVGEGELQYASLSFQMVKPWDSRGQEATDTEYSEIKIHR

Consider `CN(c1ccc(C(C)(C)C)cc1)S(=O)(=O)c1cc(C(=O)O)cs1`, for which the Percent Effect in experiment [1] is -2.58%; in experiment [2], -2.7%; in experiment [3], -8.07%; in [4] it was 8.29%; in [5], -3.11%; in experiment [6] it was 2.4%. Besides, the Percent Effect was -1.08% in [7]; -8.15% in experiment [8]; -1.48% in [9]; 1.24% in [10]; 1.18% in [11].

Turning to `CCc1cc(N[C@H]2CC[C@H](O)CC2)n2nc(C)c(C)c2n1`, the Percent Effect in experiment [1] was -3.74%; in experiment [2], 1.39%; in experiment [3] it was 0.211%; in experiment [4], -3.49%; in [5], -2.82%; in experiment [6], -0.442%. The Percent Effect in experiment [7] was 5.09%; in experiment [8] it was -20.9%; in experiment [9], -9.47%; in experiment [10], 10.3%; in [11], -3.52%.

On to `Cc1cnn(C2CCCN(C(=O)c3ccn(C)c(=O)c3)C2)c1` (stereo not given), for which the Percent Effect was -0.722% in [1]; 7.79% in experiment [2]; -5.73% in experiment [3]; -4% in experiment [4]; 1.08% in [5]; 5.68% in [6]. Also, the Percent Effect was -3.15% in experiment [7]; 20.6% in experiment [8]; 3.81% in experiment [9]; 11.8% in experiment [10]; -14.6% in experiment [11].

Consider `Cc1cc(C2CCCN2C(=O)NCc2cccc(F)c2)on1` (stereo not given), for which the Percent Effect in [1] was -3.25%; in experiment [2], 8%; in [3], -2.75%; in experiment [4] it was 0.538%; in experiment [5], -1.07%; in experiment [6], 1.56%. Further, the Percent Effect was 16.2% in [7]; 10.1% in experiment [8]; 8.2% in experiment [9]; 13.6% in experiment [10]; -5.2% in experiment [11].

For `CCN1CCN(C2CCN(Cc3nc4ccccc4o3)CC2)C1=O`, the Percent Effect in experiment [1] was -1.89%; in [2], 10.4%; in experiment [3] it was 0.349%; in experiment [4] it was -1.67%; in experiment [5], 1.67%; in [6], -2.74%. For the same compound, the Percent Effect in experiment [7] is 14.2%; in experiment [8] it was -19%; in experiment [9] it was 7.62%; in [10], 21.2%; in experiment [11], -20.3%.

Turning to `Cc1cnn(CCC(=O)N2CCCN(c3cccnn3)CC2)c1`, the Percent Effect in experiment [1] was 1.07%; in experiment [2], 3.8%; in experiment [3], 1.28%; in experiment [4] it was 0.558%; in experiment [5] it was 1.74%; in [6], -0.645%. Moreover, the Percent Effect is 13.2% in [7]; 12.8% in [8]; 2.08% in experiment [9]; 5.06% in [10]; -16.1% in experiment [11].

As to `Cn1ccnc1CN1CCC2(CC1)CN(CC1CC1)C(=O)CO2`, the Percent Effect was -1.66% in experiment [1]; 0% in experiment [2]; 7.96% in experiment [3]; -0.145% in experiment [4]; -0.296% in [5]; -1.94% in experiment [6]. For the same compound, the Percent Effect was 0.522% in [7]; 12.5% in experiment [8]; 4.23% in experiment [9]; 8.97% in experiment [10]; 90.8% in [11].

For the compound `O=C(CCN1CCC(C(=O)c2cc(F)ccc2F)CC1)NC1CC1`, the Percent Effect was -5.55% in experiment [1]; 5.26% in experiment [2]; 2.46% in experiment [3]; 2.22% in experiment [4]; -0.0974% in [5]; -1.18% in experiment [6]. For the same compound, the Percent Effect was 12.4% in experiment [7]; 16.9% in [8]; 3.19% in experiment [9]; 15.6% in experiment [10]; -3.85% in experiment [11].

For `O=C(CCOCc1ccccc1)N1CCCC1c1noc(C2CC2)n1` (stereo not given), the Percent Effect in experiment [1] is -0.0528%; in [2], 21.6%; in experiment [3], -9.42%; in [4] it was 3.05%; in experiment [5], 1.23%; in [6] it was -10.4%. The Percent Effect in experiment [7] was 5.22%; in experiment [8] it was 4.41%; in [9], -23.1%; in experiment [10] it was 25.9%; in [11], -10%.

In the case of `Cc1cc(C)n(C2CN(CC(O)c3ccc(F)cc3)C2)n1` (stereo not given), the Percent Effect in experiment [1] is -2.64%; in experiment [2], -15.6%; in experiment [3], -6.46%; in [4], 8.34%; in experiment [5], 0.936%; in [6], -5.34%. The Percent Effect was 12.3% in [7]; 4.19% in experiment [8]; 6.8% in experiment [9]; 12.2% in experiment [10]; -6.46% in [11].
